HT1080-NT tox: kills 2HG-producing HT-1080-NT fibrosarcoma cells. HT-1080-NT fibrosarcoma viability, CellTiter-Glo ATP luminescence, 48 h. Potency, µM (top dose mostly 46.1 µM), actives largely listed as cytotoxic. 1.6% of 360,000 active;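 further: NT is the 2HG producing partner of a matched IDH1 knockdown line; nearly all actives have a fitted effect of over 55% in size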
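HT-1080-NT; 750 cells/well; 5% FBS RPMI; 48 h compound, 37 degrees C; CellTiter-Glo luminescence; curve fitting and curve-class assignment.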
KB-3-1 tox: KB-3-1 parental cell cytotoxicity; 1.4% of 400,000 active; Potency, µM (titrated, usually from 46.1 µM), most hits filed as cytotoxic; KB-3-1 viability, CellTiter-Glo ATP luminescence, 72 h; AID 1347075; further: nearly all actives have a fitted effect of over 60% in size
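72 h, 37 °C compound treatment of KB-3-1 parental cells; CellTiter-Glo added, 10 min, luminescence read. Data corrected against DMSO-only plates and normalized before curve fitting.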
ATXN2 expr inh: reduces ATXN2 reporter expression in HEK-293 cells; HEK-293 ATXN2-luciferase reporter, luminescence, 24 h; Potency, µM (series often up to 57 µM), hits mostly inhibitors; 0.72% of 360,000 active; AID 1745845; further: nearly all actives have a fitted effect of over 55% in size
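qHTS (up to 57 uM final) was run with 24 h compound exposure of reporter cells at 37 °C. Each well was multiplexed: SteadyGlo luminescence measured ATXN2-luciferase expression after a fluorogenic Gly-Phe-AFC viability readout (25 uM final).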
KB-V1 MDR tox: kills drug-selected multidrug resistant KB-V1 cells | AID 1347076 | 3.4% of 400,000 active | Potency, µM (series often up to 46.1 µM), actives largely listed as cytotoxic | KB-V1 MDR cells viability, CellTiter-Glo, 72 h; further: nearly all actives have a fitted effect of over 60% in size
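In this primary screen, KB-V1 cells overexpressing P-gp are incubated with library compounds (lowest to highest concentration) for 72 h at 37 degrees C before a luminescent ATP viability read.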
S2 tox: cell viability loss in ATXN counter-screen; S2 cells (HEK-293 line with an ATXN2-luciferase reporter) viability, CellTiter-Fluor protease fluorescence, 24 h; Potency, µM (highest dose often 56.7 µM), hits mostly cytotoxic; 0.49% of 400,000 active; AID 651635; further: nearly all actives have a fitted effect of over 40% in size
HT1080 IDH1KD tx: kills HT-1080 cells with IDH1 knockdown. 2% of 360,000 active. Potency, µM (series often up to 46.1 µM), usual class: cytotoxic. HT-1080 IDH1 knockdown viability, ATP luminescence, 48 h. AID 686971
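HT-1080-IDH1KD cells (IDH1 knocked down), 750/well in RPMI with 5% FBS, treated with compound 48 h at 37 degrees C. Viability by CellTiter-Glo luminescence, normalised to DMSO and no-cell wells; concentration-response curves classed.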
Numbers stand for hits; . = inactive; ? = inconclusive; / = not tested or not shown; ! = repeats disagree; [ ] = remark or other dose. An excerpt weighted towards active compounds, which were near 6.2% of everything screened. The call rests on the fitted dose curve; in most records, active means well fitted curve in the direction sought with a large enough effect; inconclusive means small, poorly fitted or top-dose-only effect, or another doubt; inactive means no such curve, though single readings can be large; an effect the other way counts as inactive or inconclusive.

SMILES	HT1080-NT tox	KB-3-1 tox	ATXN2 expr inh	KB-V1 MDR tox	S2 tox	HT1080 IDH1KD tx
O=C(Nc1ccc(Cl)cn1)C1CCN(c2ncnc3c2nc2n3CCCCC2)CC1	?	?	?	21µM	.	?
COc1cccc(-c2nc3cc(SC)ccc3cc2CN(C(=O)c2sccc2C)C2CC2)c1	/	/	/	/	.	/
Cc1oc(C(C)(C)C)cc1C(=O)Nc1ccc2c(c1)OCCO2	.	.	.	21µM	.	.
CCOC(=O)c1c(NC(=O)c2ccco2)sc2c1CCCCC2	.	.	.	.	.	.
COc1cc(C(=S)N2CCN(c3cccc(Cl)c3)CC2)ccc1O	?	8.2µM	.	?	.	16µM
CCCCN(CCCC)C1=C(C(=O)c2ccccc2)N(C)S(=O)(=O)c2ccccc21	/	?	.	?	.	/
Cc1ccc(C2NC(=O)c3ccccc3N2)c(C)c1 (stereo not drawn)	7.3µM	3.7µM	.	5.8µM	?	18µM
O=C(CSc1nnc(-c2cccnc2)n1Cc1ccco1)c1ccc2ccccc2c1	.	.	.	15µM	.	.
Cc1cccc(NC(=O)C(=O)c2cc(C)n(-c3ccccc3)c2C)c1C	/	.	.	.	.	/
CCc1ccccc1NC(=O)c1cc(S(=O)(=O)N2CCCc3ccccc32)ccc1F	/	.	.	.	?	/
CN(C)C(=O)c1cccc(-c2cnc3c(NC=O)cc(-c4cccc(F)c4)cn23)c1	.	.	?	?	.	.
N#Cc1ccc(CN2CCN(C(=O)c3cccc(S(=O)(=O)N4CCCCCC4)c3)CC2)cc1	.	/	.	/	.	.
C=CCNc1nc(-c2sc(NC(=O)C(C)(C)C)nc2C)c(-n2cc(-c3ccccc3)nn2)s1	?	?	?	16.4µM	?	?
CCN(CC)S(=O)(=O)c1ccc2oc(C(=O)NCCCN3CCOCC3)c(C)c2c1	.	.	.	.	.	.
CC1CCCN(C(=O)Cn2c(-c3nonc3N)nc3ccccc32)C1 (stereo not drawn)	.	.	.	7.3µM	?	.
CCOC(=O)C1(S(=O)(=O)c2ccc(Cl)cc2)CCN(Cc2ccc(C)cc2)CC1	?	?	.	21µM	.	?
COC(=O)/C=C1/SC(=Nc2ccc(C)cc2C)NC1=O	.	.	.	.	.	.
CCN(CC)CCOc1ccc(/C(=C(/Cl)c2ccccc2)c2ccccc2)cc1	18µM	?	25µM!	?	/	18µM!
CCOc1ccc(/C=C2/SC(=O)NC2=S)cc1	.	.	.	.	?	.
COc1cc(/C=C/C(=O)N2CCCN(C(=O)/C=C/c3cc(OC)c(OC)c(OC)c3)CC2)cc(OC)c1OC	.	?	/	.	.	.
C[N+]1(CC(=O)c2ccc3ccccc3c2)CCOCC1	/	?	/	.	/	/
COc1ccc(OC)c(NC(=O)C(C)n2c(=O)cc(C)c3c(C)nn(-c4ccccc4)c32)c1 (stereo not drawn)	/	.	.	.	.	/
Cc1ncc(S(=O)(=O)c2ccccc2)c(-c2ccccc2Cl)n1	.	.	.	.	.	.
COc1cc(C(=O)Nc2c(C)cc(C)cc2C)c([N+](=O)[O-])cc1OC	.	.	.	20.6µM	?	.
C(=N\N1CCN(C2c3ccccc3-c3ccccc32)CC1)/c1ccccn1	.	?	.	18µM	.	.
O=C(NCCc1nnc2n1CCN(Cc1ccc(F)c(F)c1)CC2)c1ccoc1	/	/	/	/	.	/
O=C1NC(=Nc2ccc(O)cc2)S/C1=C/c1ccco1	?	?	.	8.2µM	?	?
C/C(=N\NC(=O)C(=O)Nc1cccc(Cl)c1C)c1ccncc1	.	.	.	21µM	?	?
O=C(CSc1nnc2scc(-c3ccccc3)n12)N1CCN(Cc2ccccc2)CC1	.	.	.	5.8µM	.	.
COc1cccc(-c2nc(CS(=O)(=O)CC(=O)Nc3ccc(C)c(Cl)c3)c(C)o2)c1	/	.	/	.	/	/
